Experimental data: PubChem BioAssay AID720648 (The Scripps Research Institute Molecular Screening Center, 2013)
The campaign covered roughly 370,000 compounds. About 3,100 (0.84%) were called active. The entries come from a sample that favours actives as a whole. Unmarked numbers belong to inactive results.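 Rule for the calls: active = inhibition above the mean of compounds lying between control limits plus 3 SD, set per campaign (cut at about 8.5% in these data); inactive = the rest.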

Molecular target: Disintegrin and metalloproteinase domain-containing protein 17 (Homo sapiens) (UniProt P78536)
Experiment: ADAM17 inhibitors, primary screen, biochemical, QFRET (AID 720648);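 note: 0% = DMSO-only wells as the low control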
Details: recombinant ADAM17, EDANS/DABCYL FRET peptide cleavage; at 6.95 µM; stronger effect = higher value

Chain of Disintegrin and metalloproteinase domain-containing protein 17 (Homo sapiens) (P78536 215-824 limits assumed): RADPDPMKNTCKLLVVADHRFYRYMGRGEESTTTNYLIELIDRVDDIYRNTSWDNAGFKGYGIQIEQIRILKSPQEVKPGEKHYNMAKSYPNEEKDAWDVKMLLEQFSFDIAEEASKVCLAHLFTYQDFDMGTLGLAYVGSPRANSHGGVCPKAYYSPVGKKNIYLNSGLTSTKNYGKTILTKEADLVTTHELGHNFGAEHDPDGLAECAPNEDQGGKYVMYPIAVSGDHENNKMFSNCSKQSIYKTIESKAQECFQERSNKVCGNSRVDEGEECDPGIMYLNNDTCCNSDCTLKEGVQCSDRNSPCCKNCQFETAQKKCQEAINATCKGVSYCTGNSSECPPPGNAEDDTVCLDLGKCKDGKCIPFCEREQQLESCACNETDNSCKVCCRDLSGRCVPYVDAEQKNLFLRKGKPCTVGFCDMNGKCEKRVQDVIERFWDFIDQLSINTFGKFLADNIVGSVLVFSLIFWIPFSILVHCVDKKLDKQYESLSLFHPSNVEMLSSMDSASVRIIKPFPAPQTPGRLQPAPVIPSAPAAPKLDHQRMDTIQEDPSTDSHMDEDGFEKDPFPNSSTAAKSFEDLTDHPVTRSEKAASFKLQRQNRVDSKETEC

SMILES | inhibition
CCOP(=O)(OCC)C(NC(=O)NC)C(N)=O (stereo not given) | -4.24%
CO[C@H]([C@H](C)/C=C/N(C)C=O)[C@@H](C)C(=O)CC[C@H](C)[C@H](O)[C@H](C)[C@H]1OC(=O)/C=C/C(C)=C/[C@H](O)[C@H](OC)C[C@@H]2C=CC[C@@H](C[C@H](OC)[C@@]3(CO3)[C@@H](OC)C[C@@H](OC)[C@@H]1C)O2 | -1.19%
CNC(=O)Nc1ccc(C(O)(C(=O)OC)C(F)(F)F)cc1 (stereo not given) | -0.16%
COC(=O)C1=C(c2ccc(F)cc2OCc2ccccc2)C[C@@H]2CC[C@H]1N2C(=O)NCc1ccc(Cl)cc1 | 3.55%
COC(=O)C1=C(c2ccc(-c3ccccc3)c(F)c2)C[C@@H]2CC[C@H]1N2C(=O)NCc1ccc(F)cc1 | 16.6% (active)
Cc1nc2ccccc2c(=O)n1-c1ccc(Cl)cc1Cl | 0.07%
COC(=O)C1=C(c2cccc(OCc3ccccc3)c2)C[C@@H]2CC[C@H]1N2C(=O)NCc1ccc(Br)cc1 | 7.72%
Cc1ccc(C(C)C)c(OCC(=O)N2CCN(CC(=O)N3CCOCC3)CC2)c1 | 1.57%
CC(=O)NCC1=C(c2ccc3ccccc3c2)C[C@@H]2CC[C@H]1N2Cc1ccco1 | 1.8%
CCOC(=O)CC(SP1(=S)OCC2(CCCCO2)C(C2CCCCO2)O1)C(=O)OCC (stereo not given) | 12.4% (active)
Cn1cc(C(=O)OCC(=O)N2CCCC2)c2ccccc21 | 1.16%
CCN1CCN(c2ccc([N+](=O)[O-])cc2C#N)CC1 | -2.11%
O=C1NC(=O)C(C/C=C/c2ccccc2)C(=O)N1 | -2.76%
CN(C)C(=O)Oc1ccc2c(c1)O/C(=C\c1ccccc1)C2=O | -16.6%
O=C1C2(Cl)C3(Cl)C4(Cl)C(Cl)(Cl)C5(Cl)C3(Cl)C1(Cl)C5(Cl)C24Cl (stereo not given) | 11.4% (active)
